Data from PubChem BioAssay (NCATS).
Results filed as inconclusive are left out. The source made the active and inactive calls. Unless noted, calls follow the shape of the dose curve; as a rule, active = well fitted curve in the direction sought with a large enough effect; inconclusive = small, poorly fitted or top-dose-only effect, or another doubt; inactive = no such curve, though single readings can be large; an effect the other way counts as inactive or inconclusive.

Experiments:
[1] = AP1 Signaling Pathway (AID 357; active = well fitted curve in either direction with a large enough effect, not every such curve was filed as active;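 also: ME-180 reporter cells stimulated with EGF at its EC50 level; % is scaled to controls: 0 for no effect and ±100 for the full control effect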); conditions: ME-180 AP-1-bla reporter, EGF-induced, beta-lactamase ratio, 5 h; at 7.69 µM (top of the series) unless noted
Summary of the method: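 In this screen, ME-180 cells in Opti-MEM with 0.5% dialyzed FBS received EC50 EGF and compound titrations for 5 h. AP-1 reporter beta-lactamase was detected via CCF4 ratio, giving AC50 for positive and negative modulators.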

[2] = target: Cytochrome P450 1A2 (Homo sapiens) (UniProt P05177); test: p450-cyp1a2 (AID 410; calls by dose curve; also: potency is read from the fitted curve at half-maximal effect;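 as to activity change, negative = inhibition: -100% = full effect of reference inhibitor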)
Summary of the method: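 20nM CYP1A2 with 100uM Luciferin-ME (at Km) in 100mM KPO4; compound preincubated 10 min, NADPH regeneration added, 60 min at room temperature. Luciferin quantified by luminescence after detection reagent; normalized to 57 uM furafylline.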

[3] = Stat Signaling Pathway (AID 446; active = well fitted curve in either direction with a large enough effect, not every such curve was filed as active;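 also: ME-180 cervical cancer cells given 40 pM IL-6 alongside compound; SIE-controlled beta-lactamase reporter measured as 460/530 nm FRET emission ratio; % is scaled to controls: 0 for no effect and ±100 for the full control effect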); conditions: ME-180 SIE beta-lactamase reporter, IL-6 stimulated, 5 h; at 7.69 µM (top of the series) unless noted
Summary of the method: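 Screening format detects activators and inhibitors alike: ME-180 SIE-bla cells stimulated at 40 pM IL-6 for 5 hrs with compound, then dual-emission beta-lactamase read at 405 nm excitation.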

[4] = target: Glucocorticoid receptor (Homo sapiens) (UniProt P04150); test: GR-GFP Redistribution (AID 450;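 active = compounds whose dose series gives a full or clear partial fitted curve of increased nuclear translocation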; also: potency is read from the fitted curve at half-maximal effect); conditions: U2OS GR-GFP nuclear translocation, laser cytometry, 2 h
[5] = target: Glucocorticoid receptor (Homo sapiens) (UniProt P04150); test: GR-EFC Redistribution (AID 451; calls by dose curve; also: potency is read from the fitted curve at half-maximal effect); conditions: CHO-K1 GR-EFC translocation, beta-gal luminescence, 2 h
Summary of the method: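 CHO-K1 cells stably expressing nuclear-localized β-gal enzyme acceptor and GR fused C-terminally to the enzyme donor fragment; ligand-driven nuclear translocation restores β-gal by complementation. Compounds titrated up to 46 uM final, 2 h at 37 °C; luminescence read.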

[6] = target: Cytochrome P450 3A4 (Homo sapiens) (UniProt P08684); test: qHTS Assay for Activators of Cytochrome P450 3A4 (AID 885); also: nearly all actives have a fitted effect of over 65% in size
Summary of the method: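 Steps: enzyme/substrate mix dispensed; compound added, 10 min RT; NADPH regeneration solution added, 60 min RT; luciferin detection buffer stops reaction; 20 min later luminescence measured.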

[7] = qHTS Assay for Lipid Storage Modulators (AID 1519; calls by dose curve); conditions: Drosophila S3 cells, BODIPY lipid droplet/cell ratio, laser cytometry, cells loaded with oleic acid; for activity change, negative = inhibition: at 57.5 µM (top of the series)
Summary of the method: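 Cells seeded at 5,000 per well were treated with compounds over a concentration series and loaded with oleic acid (400 uM, as added). Lipid droplet fluorescence (488 nm excitation, 500-530 nm channel) was read by laser-scanning cytometry and normalized to 20 uM Triacsin C.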

[8] = target: Lysosomal acid glucosylceramidase (Homo sapiens) (UniProt P04062); test: Glucocerebrosidase-p2 (AID 348; in the data active = potency below about 10 µM; also: potency is read from the fitted curve at half-maximal effect); conditions: purified GBA, blue fluorogenic substrate, 40 min
Summary of the method: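 Compounds titrated from 0.6 nM upwards against 0.2 nM enzyme in pH 5.9 citric acid/KH2PO4, taurocholate, tween-20; blue fluorogenic substrate 80 uM, 40 min room temperature, stopped and read Ex 365/Em 440 for AC50.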

[9] = NFAT Signaling Pathway (AID 444; active = well fitted curve in either direction with a large enough effect, not every such curve was filed as active;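 also: carbachol stimulus at about its EC50 of 1 µM final; % is scaled to controls: 0 for no effect and ±100 for the full control effect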); conditions: Jurkat NFAT-bla M1, carbachol, beta-lactamase ratio, 5 h; at 7.69 µM (top of the series) unless noted
Summary of the method: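 Jurkat cells carrying an NFAT-driven β-lactamase reporter and co-transfected muscarinic M1 receptor were treated with compound plus carbachol (1 uM final, an EC50 level) for 5 h at 37 °C. CCF4 loading followed for 1 h at RT; 460/530 nm ratio gave %activity.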

[10] = target: Mitogen-activated protein kinase 10 (Mus musculus) (UniProt Q61831); test: JNK3 AlphaScreen Assay (AID 530; active = well fitted curve in either direction with a large enough effect, not every such curve was filed as active;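 also: kinase came from lysate of stimulated human HepG2 cells; signal reports phosphorylation of biotinylated GST-cJun 1-79 at Ser73 with 10 µM ATP; % is scaled to controls: 0 for no effect and ±100 for the full control effect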)
Summary of the method: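 Inhibitors reduce antibody binding to phosphorylated biotin-cJun, lowering AlphaScreen luminescence. Lysates from HepG2 cells pre-activated by IL-1beta plus TNF-alpha supplied JNK3; compounds were titrated.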

[11] = target: 3',5'-cyclic-AMP phosphodiesterase 4B (Homo sapiens) (UniProt Q07343); test: qHTS Assay for Inhibitors of PDE-IV (AID 607; active = well fitted activation curve with a large enough effect in the main read-out, with a control signal flat, not every such curve was filed as active; also: % of control where 0% means no effect)
Summary of the method: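 The readout is membrane depolarisation from a cAMP-sensing CNG channel, detected with a potential dye at ex 535/em 590. Cells were HEK293-derived (endogenous PDE-IV) at 1000 cells/well, titrated up to 22.9 uM final.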

[12] = target: Cytochrome P450 3A4 (Homo sapiens) (UniProt P08684); test: qHTS Assay for Inhibitors and Substrates of Cytochrome P450 3A4 (AID 884); also: potency is read from the fitted curve at half-maximal effect; nearly all actives have a fitted effect of over 50% in size
Summary of the method: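 20 nM human CYP3A4 with 25 uM Luciferin-PPXE (at KM) in 200 mM KPO4, preincubated 10 min with compound; NADPH regeneration started a 60 min RT reaction. Luciferin detected by luminescence, normalized to 57 uM ketoconazole as full inhibition.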

[13] = target: Dual specificity protein kinase CLK4 (Homo sapiens) (UniProt Q9HAZ1); test: qHTS Assay for Inhibitors of CDC-like Kinase 4 (Kinase-Glo Assay) (AID 1770); also: nearly all actives have a fitted effect of over 65% in size; also: potency is read from the fitted curve at half-maximal effect
Summary of the method: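 25 nM Clk4 with 100 uM RS repeat peptide and 1 uM ATP (final) in Tris pH7.5, 10 mM MgCl2, 4.5 h at room temperature. Remaining ATP measured by Kinase-Glo luciferase luminescence.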

[14] = target: Dual specificity protein kinase CLK4 (Homo sapiens) (UniProt Q9HAZ1); test: qHTS Assay for Inhibitors of CDC-like Kinase 4 (ADP-Glo Assay) (AID 1771); also: nearly all actives have a fitted effect of over 70% in size; also: potency is read from the fitted curve at half-maximal effect
Summary of the method: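 25 nM Clk4 with 100 uM RS repeat peptide and 1 uM ATP (final) in buffer with 2 mM MgCl2, 0.5 mM EGTA, 2.5 mM DTT, 0.01% Triton X-100; 1 h at room temperature; ADP-Glo luminescence for ADP formed.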

[15] = target: Dual specificity protein kinase CLK4 (Homo sapiens) (UniProt Q9HAZ1); test: qHTS Assay for Inhibitors of CDC-like Kinase 4 (ADP-FP Assay) (AID 1795);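 also: recombinant human CLK4 phosphorylating RS repeat peptide at 1 µM ATP; % is scaled to controls: 0 for no effect and ±100 for the full control effect; nearly all actives have a fitted effect of over 60% in size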
Summary of the method: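 Recombinant Clk4 (6.25 nM) phosphorylated 100 uM RS repeat peptide with 1 uM ATP in 25 mM Tris pH 7.5, 10 mM MgCl2, 0.5 mM EGTA, 2.5 mM DTT, 0.01% Triton X-100 for 1 h. ADP was detected by Transcreener ADP2 competitive fluorescence polarization after 30 min at room temperature.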

[16] = target: Ubiquitin carboxyl-terminal hydrolase 1 (Homo sapiens) (UniProt O94782); test: Inhibitors of USP1/UAF1: Pilot qHTS (AID 504865);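 also: rhodamine fluorescence freed from ubiquitin-rhodamine substrate followed over time; top concentration of the series differs between compounds; % is scaled to controls: 0 for no effect and ±100 for the full control effect; nearly all actives have a fitted effect of over 35% in size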
Summary of the method: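 USP1/UAF1 complex at 1 nM preincubated 15 min at room temperature with compound, then Ub-Rho substrate added at 150 nM final. Fluorescence (480/540 nm) read kinetically in 50 mM HEPES pH 7.8, 0.5 mM EDTA, 1 mM TCEP, 0.1 mg/ml BSA, 0.01% Tween-20.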

[17] = Confirmation and Secondary Assay for Modulators of Hemoglobin Beta Chain Splicing at IVS2 705 locus (AID 930);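 also: HeLa cells stably expressing the EGFP-705 splicing reporter; GFP fluorescence per well restored by corrected splicing of the IVS2-705 intron in EGFP; % of control where 0% means no effect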
Summary of the method: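 HeLa cells stably carrying EGFP interrupted by mutant beta-globin intron 2 (IVS2-705) treated 2 days at 37C with compound; 500 nM antisense PNA as control. Correct splicing read as total peak GFP intensity per well by laser-scanning cytometry.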

[18] = target: Rap guanine nucleotide exchange factor 3 (Homo sapiens) (UniProt O95398); test: Confirmatory qHTS for agonist of cAMP-regulated guanine nucleotide exchange factor 3 (EPAC1) (AID 1645881);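 also: EPAC1 catalysed release of BODIPY-GDP from Rap1B seen as fluorescence loss; 100% = effect of cAMP agonist control; nearly all actives have a fitted effect of over 75% in size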
[19] = target: Rap guanine nucleotide exchange factor 4 (Homo sapiens) (UniProt Q8WZA2); test: Confirmatory qHTS for agonist of cAMP-regulated guanine nucleotide exchange factor 4 (EPAC2) (AID 1645884);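 also: nucleotide exchange releases bodipy-GDP from Rap1 and this lowers its fluorescence; % is scaled to controls: 0 for no effect and ±100 for the full control effect; nearly all actives have a fitted effect of over 65% in size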
[20] = target: Rap guanine nucleotide exchange factor 4 (Homo sapiens) (UniProt Q8WZA2); test: Confirmatory qHTS for antagonist of cAMP-regulated guanine nucleotide exchange factor 4 (EPAC2) (AID 1645885); also: potency is read from the fitted curve at half-maximal effect; nearly all actives have a fitted effect of over 25% in size
[21] = measured here: cell count channel max response
[22] = measured here: lipid channel max response

Rap guanine nucleotide exchange factor 3 (Homo sapiens), sequence (O95398 whole entry, looked up): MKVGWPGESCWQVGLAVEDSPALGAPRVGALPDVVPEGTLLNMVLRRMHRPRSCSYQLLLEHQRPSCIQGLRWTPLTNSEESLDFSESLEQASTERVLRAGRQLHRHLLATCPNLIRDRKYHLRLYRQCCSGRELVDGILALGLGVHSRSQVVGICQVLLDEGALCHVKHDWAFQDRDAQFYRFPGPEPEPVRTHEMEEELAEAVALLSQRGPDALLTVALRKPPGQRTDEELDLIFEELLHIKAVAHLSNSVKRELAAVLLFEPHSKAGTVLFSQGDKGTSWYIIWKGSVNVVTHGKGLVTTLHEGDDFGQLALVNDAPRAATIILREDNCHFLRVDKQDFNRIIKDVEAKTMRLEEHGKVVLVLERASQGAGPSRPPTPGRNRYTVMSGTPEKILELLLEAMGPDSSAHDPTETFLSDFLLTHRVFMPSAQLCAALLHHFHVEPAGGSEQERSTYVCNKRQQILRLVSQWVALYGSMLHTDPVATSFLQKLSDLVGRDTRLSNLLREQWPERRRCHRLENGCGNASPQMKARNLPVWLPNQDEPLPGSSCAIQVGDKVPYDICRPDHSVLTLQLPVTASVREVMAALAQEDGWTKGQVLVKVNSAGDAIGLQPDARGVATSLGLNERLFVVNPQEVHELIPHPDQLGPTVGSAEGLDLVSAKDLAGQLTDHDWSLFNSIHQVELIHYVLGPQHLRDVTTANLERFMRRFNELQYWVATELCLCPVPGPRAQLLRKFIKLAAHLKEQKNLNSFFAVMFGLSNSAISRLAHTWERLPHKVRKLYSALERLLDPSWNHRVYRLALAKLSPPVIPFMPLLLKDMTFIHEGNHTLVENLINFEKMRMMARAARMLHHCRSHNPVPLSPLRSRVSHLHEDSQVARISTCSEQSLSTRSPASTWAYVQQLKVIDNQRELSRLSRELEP
Rap guanine nucleotide exchange factor 4 (Homo sapiens), sequence (Q8WZA2 whole entry, looked up): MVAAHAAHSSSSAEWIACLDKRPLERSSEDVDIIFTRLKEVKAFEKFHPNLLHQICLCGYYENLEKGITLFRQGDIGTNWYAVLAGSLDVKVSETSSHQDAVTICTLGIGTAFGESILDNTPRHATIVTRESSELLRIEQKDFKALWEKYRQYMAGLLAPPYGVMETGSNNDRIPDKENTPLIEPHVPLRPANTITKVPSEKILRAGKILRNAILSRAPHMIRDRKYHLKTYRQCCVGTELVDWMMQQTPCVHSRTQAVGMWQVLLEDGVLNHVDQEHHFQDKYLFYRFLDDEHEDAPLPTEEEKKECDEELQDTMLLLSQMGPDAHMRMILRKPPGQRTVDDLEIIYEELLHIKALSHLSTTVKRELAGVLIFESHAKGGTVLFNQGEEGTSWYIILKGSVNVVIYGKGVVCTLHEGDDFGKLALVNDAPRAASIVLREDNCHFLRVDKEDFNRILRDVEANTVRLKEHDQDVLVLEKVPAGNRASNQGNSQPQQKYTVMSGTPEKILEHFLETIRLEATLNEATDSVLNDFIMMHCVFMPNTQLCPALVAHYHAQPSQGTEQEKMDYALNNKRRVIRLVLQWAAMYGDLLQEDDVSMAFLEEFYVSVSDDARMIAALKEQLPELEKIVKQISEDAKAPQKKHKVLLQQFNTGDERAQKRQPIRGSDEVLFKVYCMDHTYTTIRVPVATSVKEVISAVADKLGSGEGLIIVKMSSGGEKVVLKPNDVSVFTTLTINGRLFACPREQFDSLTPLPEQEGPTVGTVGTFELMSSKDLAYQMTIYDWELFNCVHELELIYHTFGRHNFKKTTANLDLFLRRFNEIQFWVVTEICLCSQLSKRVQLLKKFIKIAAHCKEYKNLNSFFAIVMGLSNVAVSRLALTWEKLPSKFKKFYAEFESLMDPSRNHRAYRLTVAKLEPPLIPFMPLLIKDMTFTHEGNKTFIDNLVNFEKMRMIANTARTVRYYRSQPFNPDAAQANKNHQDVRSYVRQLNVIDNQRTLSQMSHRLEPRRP
Ubiquitin carboxyl-terminal hydrolase 1 (Homo sapiens), sequence (O94782 whole entry, looked up): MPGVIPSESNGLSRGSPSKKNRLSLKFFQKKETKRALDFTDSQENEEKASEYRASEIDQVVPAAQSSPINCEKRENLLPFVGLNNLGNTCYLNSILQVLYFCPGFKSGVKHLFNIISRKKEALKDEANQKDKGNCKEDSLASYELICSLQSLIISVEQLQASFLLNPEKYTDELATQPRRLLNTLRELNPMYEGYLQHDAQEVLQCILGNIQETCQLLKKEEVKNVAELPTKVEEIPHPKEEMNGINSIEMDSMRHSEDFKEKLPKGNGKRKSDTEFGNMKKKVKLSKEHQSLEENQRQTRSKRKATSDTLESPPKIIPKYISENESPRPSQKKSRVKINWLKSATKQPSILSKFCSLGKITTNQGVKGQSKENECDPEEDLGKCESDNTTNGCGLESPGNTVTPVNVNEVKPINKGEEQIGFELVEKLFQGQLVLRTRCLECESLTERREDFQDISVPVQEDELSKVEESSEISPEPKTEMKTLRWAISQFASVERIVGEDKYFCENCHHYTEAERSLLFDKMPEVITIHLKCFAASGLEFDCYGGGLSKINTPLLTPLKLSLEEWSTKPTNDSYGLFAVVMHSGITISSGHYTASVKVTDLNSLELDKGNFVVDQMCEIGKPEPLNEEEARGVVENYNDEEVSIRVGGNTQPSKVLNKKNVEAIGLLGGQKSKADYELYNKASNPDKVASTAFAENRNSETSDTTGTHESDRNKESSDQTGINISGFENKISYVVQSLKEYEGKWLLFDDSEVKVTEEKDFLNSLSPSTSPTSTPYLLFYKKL
Cytochrome P450 3A4 (Homo sapiens), sequence (P08684 whole entry, looked up): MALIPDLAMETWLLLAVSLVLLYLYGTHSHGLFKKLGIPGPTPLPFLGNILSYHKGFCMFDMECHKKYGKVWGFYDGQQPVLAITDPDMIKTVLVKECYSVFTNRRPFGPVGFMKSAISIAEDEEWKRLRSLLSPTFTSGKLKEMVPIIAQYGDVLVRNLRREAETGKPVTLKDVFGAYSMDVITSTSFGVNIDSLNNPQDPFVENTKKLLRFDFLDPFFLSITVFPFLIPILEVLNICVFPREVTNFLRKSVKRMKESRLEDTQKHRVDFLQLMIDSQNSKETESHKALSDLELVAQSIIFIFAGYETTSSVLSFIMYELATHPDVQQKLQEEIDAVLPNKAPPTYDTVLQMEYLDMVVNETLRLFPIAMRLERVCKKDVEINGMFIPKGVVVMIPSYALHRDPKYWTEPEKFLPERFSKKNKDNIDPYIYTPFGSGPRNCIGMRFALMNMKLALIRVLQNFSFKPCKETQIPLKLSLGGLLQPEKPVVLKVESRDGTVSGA
Dual specificity protein kinase CLK4 (Homo sapiens), sequence (Q9HAZ1 whole entry, looked up): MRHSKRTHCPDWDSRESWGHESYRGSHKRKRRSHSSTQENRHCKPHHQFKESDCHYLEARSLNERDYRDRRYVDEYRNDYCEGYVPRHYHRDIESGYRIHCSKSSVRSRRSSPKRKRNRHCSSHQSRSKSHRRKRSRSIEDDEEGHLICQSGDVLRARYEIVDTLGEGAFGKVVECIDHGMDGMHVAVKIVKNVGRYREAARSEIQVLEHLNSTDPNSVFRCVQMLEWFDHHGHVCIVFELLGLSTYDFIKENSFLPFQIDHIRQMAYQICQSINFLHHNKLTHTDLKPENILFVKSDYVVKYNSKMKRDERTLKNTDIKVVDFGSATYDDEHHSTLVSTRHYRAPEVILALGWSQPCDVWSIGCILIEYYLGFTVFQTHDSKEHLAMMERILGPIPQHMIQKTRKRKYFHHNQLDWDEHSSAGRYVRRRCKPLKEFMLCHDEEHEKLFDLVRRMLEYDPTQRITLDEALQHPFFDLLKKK
Cytochrome P450 1A2 (Homo sapiens), sequence (P05177 whole entry, looked up): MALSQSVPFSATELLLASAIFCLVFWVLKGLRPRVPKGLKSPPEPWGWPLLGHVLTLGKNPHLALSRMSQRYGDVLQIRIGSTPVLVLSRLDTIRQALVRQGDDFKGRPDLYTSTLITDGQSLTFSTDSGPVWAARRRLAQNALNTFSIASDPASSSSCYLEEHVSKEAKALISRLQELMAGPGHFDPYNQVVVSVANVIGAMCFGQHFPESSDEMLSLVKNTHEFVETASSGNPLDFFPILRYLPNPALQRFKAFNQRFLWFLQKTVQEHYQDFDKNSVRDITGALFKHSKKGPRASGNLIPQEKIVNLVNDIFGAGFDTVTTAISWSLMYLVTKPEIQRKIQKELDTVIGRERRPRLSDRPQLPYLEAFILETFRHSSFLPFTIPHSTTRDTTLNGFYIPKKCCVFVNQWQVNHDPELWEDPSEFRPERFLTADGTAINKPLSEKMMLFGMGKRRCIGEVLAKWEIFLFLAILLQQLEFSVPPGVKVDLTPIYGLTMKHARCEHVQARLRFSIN
Glucocorticoid receptor (Homo sapiens), sequence (P04150 whole entry, looked up, the tested form may be a part): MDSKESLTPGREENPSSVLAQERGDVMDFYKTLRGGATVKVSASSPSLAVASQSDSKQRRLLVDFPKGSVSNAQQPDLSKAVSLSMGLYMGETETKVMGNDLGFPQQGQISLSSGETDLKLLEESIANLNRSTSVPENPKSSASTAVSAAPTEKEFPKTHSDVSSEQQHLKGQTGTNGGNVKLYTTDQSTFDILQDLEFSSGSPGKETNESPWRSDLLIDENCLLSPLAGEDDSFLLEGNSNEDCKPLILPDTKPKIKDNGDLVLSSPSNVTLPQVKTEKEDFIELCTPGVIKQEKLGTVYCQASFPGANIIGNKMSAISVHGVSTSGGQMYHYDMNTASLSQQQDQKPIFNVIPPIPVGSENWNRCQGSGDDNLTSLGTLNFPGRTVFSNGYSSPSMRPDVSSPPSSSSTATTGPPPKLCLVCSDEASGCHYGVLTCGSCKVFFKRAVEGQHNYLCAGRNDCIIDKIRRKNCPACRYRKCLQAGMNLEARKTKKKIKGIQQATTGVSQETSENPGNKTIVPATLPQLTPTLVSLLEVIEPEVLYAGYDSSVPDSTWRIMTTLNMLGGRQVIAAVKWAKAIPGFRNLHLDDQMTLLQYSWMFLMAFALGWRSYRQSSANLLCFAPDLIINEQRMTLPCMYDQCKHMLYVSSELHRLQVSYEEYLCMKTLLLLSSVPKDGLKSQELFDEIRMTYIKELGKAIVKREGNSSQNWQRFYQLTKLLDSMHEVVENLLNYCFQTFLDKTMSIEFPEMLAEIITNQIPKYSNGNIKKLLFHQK

Question: With `NC(=NCc1ccc(Cl)c(Cl)c1)NC(=O)c1nc(Cl)c(N)nc1N` as the compound, how does the activity change, negative = inhibition [1] read?
Answer: -11.5% [at 38 µM] (inactive)

Question: And the Potency [2]?
Answer: 10 µM (active)

Question: What about the activity, negative = inhibition [3] of the same compound?
Answer: 5.12% [at 38 µM] (inactive)

Question: And the Potency [4]?
Answer: > 46 µM (inactive)

Question: And the Potency [5]?
Answer: > 46 µM (inactive)

Question: And the Potency [6]?
Answer: inactive

Question: And the activity change, negative = inhibition [7]?
Answer: 0.442% (inactive)

Question: And the max response [7, 21]?
Answer: -3.02%

Question: And the max response [7, 22]?
Answer: -2.51%

Question: Which Potency [8] does the source give for `COCCNc1ncnc2ccc(-c3ccc(N(C)C)cc3)cc12` here?
Answer: > 11.4 µM (inactive)

Question: What about the activity change, negative = inhibition [1] of the same compound?
Answer: -29.4% (inactive)

Question: What about the Potency [2] of the same compound?
Answer: 0.251 µM (active)

Question: And the activity change, negative = inhibition [9]?
Answer: 4.01% (inactive)

Question: What about the activity, negative = inhibition [3] of the same compound?
Answer: -5.06% (inactive)

Question: What about the Potency [4] of the same compound?
Answer: > 46 µM (inactive)

Question: And the Potency [5]?
Answer: > 46 µM (inactive)

Question: And the Potency [10]?
Answer: inactive

Question: And the Potency [11]?
Answer: inactive

Question: What about the Potency [12] of the same compound?
Answer: 7.94 µM (active)

Question: And the Potency [6]?
Answer: inactive

Question: What about the activity change, negative = inhibition [7] of the same compound?
Answer: -6.08% (inactive)

Question: What about the max response [7, 21] of the same compound?
Answer: -1.3%

Question: And the max response [7, 22]?
Answer: -8.9%

Question: What about the Potency [13] of the same compound?
Answer: 8.91 µM (active)

Question: What about the Potency [14] of the same compound?
Answer: 10 µM (active)

Question: And the Potency [15]?
Answer: inactive

Question: And the Potency [16]?
Answer: inactive

Question: With `COCCn1c(=O)c(-c2cccc(C#N)c2)nc2cnc(N3CCN(C)CC3)nc21` as the compound, how does the Potency [8] read?
Answer: > 11.4 µM (inactive)

Question: What about the activity change, negative = inhibition [1] of the same compound?
Answer: -14.7% (inactive)

Question: What about the Potency [2] of the same compound?
Answer: 15.8 µM (active)

Question: And the activity change, negative = inhibition [9]?
Answer: 0.13% (inactive)

Question: What about the activity, negative = inhibition [3] of the same compound?
Answer: -4.72% (inactive)

Question: And the Potency [4]?
Answer: > 9.22 µM (inactive)

Question: And the Potency [5]?
Answer: > 46 µM (inactive)

Question: What about the Potency [10] of the same compound?
Answer: inactive

Question: What about the Potency [11] of the same compound?
Answer: inactive

Question: What about the activity change, negative = inhibition [7] of the same compound?
Answer: 6.64% (inactive)

Question: And the max response [7, 21]?
Answer: 18.2%

Question: And the max response [7, 22]?
Answer: 22.5%

Question: What about the Potency [13] of the same compound?
Answer: inactive

Question: And the Potency [14]?
Answer: inactive

Question: And the Potency [15]?
Answer: inactive

Question: And the Potency [16]?
Answer: inactive

Question: With `COc1cc2c3cc1Oc1c(OC)c(OC)cc4c1[C@@H](Cc1ccc(O)c(c1)Oc1ccc(cc1)C[C@@H]3N(C)CC2)N(C)CC4` as the compound, how does the Potency [2] read?
Answer: inactive

Question: And the Potency [4]?
Answer: > 46 µM (inactive)

Question: What about the Potency [5] of the same compound?
Answer: > 46 µM (inactive)

Question: What about the Potency [10] of the same compound?
Answer: inactive

Question: And the activity change, negative = inhibition [7]?
Answer: 6.85% (inactive)

Question: And the max response [7, 21]?
Answer: 20.8%

Question: And the max response [7, 22]?
Answer: 29.4%

Question: What does the source list for `COc1ccc(-c2cc(=O)c3c(OC)c(OC)c(OC)c(OC)c3o2)cc1OC`?
Answer: Potency [12]: 25.1 µM (active); Potency [6]: inactive; outcome [17]: inactive; activity change, negative = inhibition [7]: -10.1% (inactive); max response [7, 21]: -11.8%; max response [7, 22]: -19.5%; Potency [16]: inactive

Question: What does the source list for `COC(=O)[C@@H]1C2CC3c4[nH]c5cc(OC)ccc5c4CCN3CC2C[C@H](OC(=O)c2cc(OC)c(OC)c(OC)c2)C1OC` (stereo partly drawn)?
Answer: Potency [6]: inactive; activity change, negative = inhibition [7]: -8.88% (inactive); max response [7, 21]: 3.77%; max response [7, 22]: -5.55%; Potency [18]: inactive; Potency [19]: inactive

Question: Which Potency [6] does the source give for `CC1(C)[C@@H](O)CC[C@]2(C)C3C(=O)C=C4C5C[C@@](C)(C(=O)O)CC[C@]5(C)CC[C@@]4(C)[C@]3(C)CC[C@@H]12` (stereo partly drawn) here?
Answer: inactive

Question: What about the activity change, negative = inhibition [7] of the same compound?
Answer: 2.84% (inactive)

Question: What about the max response [7, 21] of the same compound?
Answer: 8.09%

Question: What about the max response [7, 22] of the same compound?
Answer: 11.1%

Question: And the Potency [18]?
Answer: inactive

Question: What about the Potency [19] of the same compound?
Answer: inactive

Question: And the Potency [20]?
Answer: 5.55 µM (active)

Question: Which Potency [12] does the source give for `C=C[C@](C)(O)CCC1C(=C)CC(OC(C)=O)C2C(C)(C)CCCC12C` (stereo partly drawn) here?
Answer: 2.51 µM (active)

Question: And the Potency [6]?
Answer: inactive

Question: And the activity change, negative = inhibition [7]?
Answer: -0.933% (inactive)

Question: And the max response [7, 21]?
Answer: 1.16%

Question: And the max response [7, 22]?
Answer: 0.207%

Question: And the Potency [18]?
Answer: inactive

Question: What about the Potency [19] of the same compound?
Answer: inactive

Question: And the Potency [20]?
Answer: 11.1 µM (active)
